Records with an inconclusive call do not appear. A call without a number means that no potency is given here. Calls of active or inactive are those of the source. Calls follow the shape of the dose curve; as a rule, active = well fitted activation curve with a large enough effect in the repeat runs; inconclusive = weak or mixed curves; inactive = no such curve, though single readings can be large or run the other way.

This assay can be described thus: qHTS assay for small molecules that induce genotoxicity in human embryonic kidney cells expressing luciferase-tagged ATAD5 (AID 651632). Also: nearly all actives have a fitted effect of over 15% in size. The following applies: HEK293T ATAD5-luciferase induction, 16 h; series mostly up to 83.3 µM. In a few lines: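 Quantitative HTS in HEK293T expressing luciferase-tagged ATAD5, whose levels rise upon DNA damage. Exposure ran 16 hr at 37C and 5% CO2, with luminescence read 30 min after Amplite addition at room temperature.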
Background: Quantitative high-throughput screening tests each substance at several concentrations.
As for `IC(I)I`, the Potency entry was “inactive”. On to `CC1(C)NC(=O)N(c2ccc([N+](=O)[O-])c(C(F)(F)F)c2)C1=O`, for which the Potency entry is “inactive”. In the case of `CC(=O)O[C@]1(C(C)=O)CC[C@H]2[C@@H]3C=C(C)C4=CC(=O)CC[C@]4(C)[C@H]3CC[C@@]21C` it was “inactive”. For the compound `O=[Se](O)O`, the Potency entry was “inactive”. Consider `C=C[Si](OCCOC)(OCCOC)OCCOC`, for which the Potency entry is “inactive”. In the case of `Cc1ccc(C)c(O)c1` it was “inactive”. Regarding `COc1cc([C@H]2Oc3cc([C@H]4Oc5cc(O)cc(O)c5C(=O)[C@@H]4O)ccc3O[C@@H]2CO)ccc1O`, the Potency entry is “inactive”. In the case of `C=CC(C)(O)CCC=C(C)C` (configuration not stated) it was “inactive”; in that of `Cc1ccc(C(C)(C)C)cc1`, “inactive”. As for `Clc1ccc(Sc2cc(Cl)c(Cl)cc2Cl)cc1`, the Potency result was “inactive”. Turning to `O=C(O)c1ccc(O)cc1`, the Potency result was “inactive”. The result for `Cc1ccc(S(=O)(=O)NCl)cc1` reads “inactive”; that for `CN(Cc1cnc2nc(N)nc(N)c2n1)c1ccc(C(=O)N[C@@H](CCC(=O)O)C(=O)O)cc1`, “inactive”. In the case of `O=C(O)c1cc(=O)[nH]c(=O)[nH]1` it was “inactive”. The result for `CC[C@]12CCCN3CCc4c(n(c5ccccc45)[C@@](O)(C(=O)OC)C1)[C@@H]32` reads “inactive”; that for `FC(F)(F)C(Cl)Br` (configuration not stated), “inactive”; that for `NCCOCCO`, “inactive”.

On to `CN(C)/N=N/c1nc[nH]c1C(N)=O`, for which the Potency result was “inactive”.

For `CC1(C)C(C=C(Cl)Cl)C1C(=O)OCc1cccc(Oc2ccccc2)c1` (configuration not stated), the Potency entry was “inactive”.

Regarding `Cc1cccc(Nc2ccccc2C(=O)O)c1C`, the Potency result was “inactive”. As for `[O-]/[N+](=N\O)c1ccccc1`, the Potency entry was “inactive”. In the case of `CC(=O)Oc1ccc(C(c2ccc(OC(C)=O)cc2)c2ccccn2)cc1` it was “inactive”.

The values above are taken from PubChem BioAssay (Tox21).
